The text below walks through data of PubChem BioAssay (EPA / NIEHS).

Structures are written as SMILES. Inconclusive results are not listed. Active and inactive are the calls of the source. The calls were made as follows: active = hit-call score of the fitted dose curve at least 0.9, where 1 is the maximum; inconclusive = response in the unintended direction; inactive = score below 0.9. *1 amine or outer side, *2 acyl side, *3 side chain or, on linkers, in order; H or OH if unused. Where a SMILES comes first, the peptide text is derived from it. Bridges are numbered along the chain shown (N, C = ends). [ ]: non-standard residue; d: D form. The star is where a group is joined. X3 = NC1=N[C@@H]([C@H](N[*:1])C(=O)[*:2])C[C@H](O)N1; ΔAla(Z-3-ureido) = NC(=O)N/C=C(\N)C(=O)O; β3hOrn = NCCC[C@H](N)CC(=O)*; Dap = NC[C@H](N)C(=O)O

Sequence of Cellular tumor antigen p53 (Homo sapiens) (P04637 whole entry, looked up): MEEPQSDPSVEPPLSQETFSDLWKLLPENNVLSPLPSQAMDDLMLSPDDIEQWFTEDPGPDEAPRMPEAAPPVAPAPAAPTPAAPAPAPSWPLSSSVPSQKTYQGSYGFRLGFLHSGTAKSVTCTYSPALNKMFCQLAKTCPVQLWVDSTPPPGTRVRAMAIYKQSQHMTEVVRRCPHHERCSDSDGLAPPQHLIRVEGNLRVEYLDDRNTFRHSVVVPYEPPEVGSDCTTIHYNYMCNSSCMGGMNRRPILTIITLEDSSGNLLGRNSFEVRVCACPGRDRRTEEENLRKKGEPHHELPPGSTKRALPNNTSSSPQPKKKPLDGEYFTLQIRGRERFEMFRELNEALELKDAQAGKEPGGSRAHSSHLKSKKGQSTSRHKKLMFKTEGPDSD

In one experiment the target is Cellular tumor antigen p53 (Homo sapiens) (UniProt P04637). The experiment can be described thus: TOX21_p53_BLA_p2_ratio: Tox21 HCT-116 p53 Agonism Beta-lactamase Assay, Ratio, Phase 2 (AID 2283592). In a few lines:
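Readout: blue/green (460/530 nm) FRET emission ratio after 2 h CCF4-AM loading at room temperature, excitation 405 nm. HCT116 p53 bla cells, 16 h compound exposure at 37C, 5% CO2; agonist direction fitted against DMSO baseline.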
`N.N.O=C([O-])C1(C(=O)[O-])CCC1.[Pt+4]`: the outcome was inactive.

Regarding `CCCCCCCCN`, the result was inactive.

As to `C[C@@H]1C\C=C/C=C/C=C/C=C/[C@H](O[C@@H]2O[C@H](C)[C@@H](O)[C@H](N)[C@@H]2O)C[C@@H]2O[C@](O)(C[C@@H](O)C[C@@H]3O[C@@H]3/C=C\C(=O)O1)C[C@H](O)[C@H]2C(=O)O`, the outcome was inactive.

Consider `O=P(O)(O)C(O)(Cn1ccnc1)P(=O)(O)O`, for which the result was inactive.

For `CCOc1cc(OCC)c(C(=O)CCC(=O)O)cc1OCC`, the outcome was inactive.

Regarding `CCNc1nc(NC(C)CC)nc(OC)n1` (stereo not given), the outcome was inactive.

As for `CC1(C)S[C@@H]2[C@H](N=CN3CCCCCC3)C(=O)N2[C@H]1C(=O)O`, the outcome was inactive.

`CC(O)c1ccccc1` (stereo not given): the result was inactive.

Consider `NCCC[C@H](N)CC(=O)N[C@H]1CNC(=O)[C@H]([C@H]2C[C@H](O)NC(N)=N2)NC(=O)/C(=C/NC(N)=O)NC(=O)[C@H](CO)NC(=O)[C@H](CO)NC1=O` (β3hOrn-[Dap]SS[ΔAla(Z-3-ureido)][X3]; lactam 1-C), for which the result was inactive.

For the molecule `CCCCCCCCCC(=O)N(C)C`, the result was inactive.

Regarding `CC1(N)CCC(C(C)(C)N)CC1` (stereo not given), the result was inactive.

Regarding `NC(=S)NC(N)=S`, the outcome was inactive.

For `C[C@@H]1CC[C@H]2C(C)(C)[C@H]3C[C@@]12CC[C@@]3(C)O`, the outcome was inactive.

Regarding `COc1ccc(N=[N+]([O-])c2ccc(OC)cc2)cc1`, the result was inactive.

Regarding `Nc1ccn(C[C@@H](CO)OCP(=O)(O)O)c(=O)n1`, the outcome was inactive.

In the case of `CN(C)CCc1c[nH]c2ccc(C[C@H]3COC(=O)N3)cc12`, the result was inactive.

Test system in another experiment: not listed separately
As to the kind of experiment: TOX21_p53_BLA_p4_viability: Viability Assessment in the Tox21 HCT-116 p53 Agonism Beta-lactamase Assay, Phase 4 (AID 2283597).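 Also: hits lower the luminescence signal meaning cytotoxicity.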 In outline:
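ATP content by CellTiter-Glo luminescence, 30 min RT, read after the beta-lactamase ratio step. Cells: HCT116, 4000/well, compound added after 5 h, exposure 16 h at 37C. Signal loss = reduced viability.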
Take `CC(=O)OCC(=O)[C@@]1(O)CC[C@H]2[C@@H]3CCC4=CC(=O)C=C[C@]4(C)[C@@]3(F)[C@@H](O)C[C@@]21C`: the result was inactive.

As for `CCNc1cc(O)ccc1C`, the outcome was inactive.

Turning to `CCOC(=N)CC(=O)OCC`, the call was inactive.

With `CCC(C)(C)C`, the molecule was called inactive.

With `CCCc1ncc(C[n+]2ccccc2C)c(N)n1`, the result was inactive.

On to `Cc1cc(C(=O)NCCc2ccc(S(=O)(=O)NC(=O)NN3CCCCCC3)cc2)no1`, for which the call was inactive.

Consider `COc1ccc(/C=C/C(=O)Nc2ccccc2C(=O)O)cc1OC`, for which the molecule was called inactive.

On to `C=CCCCCCCCCCCCCCCCC`, for which the outcome was inactive.

Consider `CCOc1cc(OCC)c(C(=O)CCC(=O)O)cc1OCC`, for which the molecule was classed as inactive.

With `CC1(C)S[C@@H]2[C@H](N=CN3CCCCCC3)C(=O)N2[C@H]1C(=O)O`, the result was inactive.

In the case of `CC(O)c1ccccc1` (stereo not given), the outcome was inactive.

On to `NCCC[C@H](N)CC(=O)N[C@H]1CNC(=O)[C@H]([C@H]2C[C@H](O)NC(N)=N2)NC(=O)/C(=C/NC(N)=O)NC(=O)[C@H](CO)NC(=O)[C@H](CO)NC1=O` (β3hOrn-[Dap]SS[ΔAla(Z-3-ureido)][X3]; lactam 1-C), for which the call was inactive.

Take `NC(=S)NC(N)=S`: the call was inactive.

As for `C[C@@H]1CC[C@H]2C(C)(C)[C@H]3C[C@@]12CC[C@@]3(C)O`, the molecule was called inactive.
